Source: PubChem BioAssay (EPA / NIEHS)
Records with an inconclusive call do not appear. Activity calls are given as the source filed them. Rule for the calls, unless noted: active = hit-call score of the fitted dose curve at least 0.9, where 1 is the maximum; inactive = score below 0.9.

Tests used:
[1] = ACEA_ER_80hr: ACEA Biosciences xCELLigence Real-Time Cell Analysis on Estrogen Receptor Agonism for Proliferation (AID 2282667; active = hit-call score of the fitted dose curve at least 0.9, where 1 is the maximum); settings: T47D proliferation, impedance (xCELLigence), 80 h
Method in brief: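 Real-time electrical impedance tracked growth of the human breast line T47D, with the 80 h post-dosing value used. Dosing spanned eight 1:4 steps down from a 100 uM final top concentration, run in duplicate.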

[2] = APR_HepG2_CellCycleArrest_24hr: Apredica 24-hour HepG2 Assay for Cell Cycle Arrest (AID 2282905); settings: imaging, actives raise or lower the signal;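 note: cell cycle arrest scored as ratio of 2N to 4N nuclear DNA content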
Method in brief: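 HepG2 cells were exposed to compounds at 0.39–200 uM (ten concentrations, duplicate) in 0.5% v/v DMSO for 24 hr. After formaldehyde fixation and Triton permeabilization, Hoechst 33342-stained nuclei were imaged at 20x; DNA content was quantified, with bidirectional fitting against DMSO.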

[3] = APR_HepG2_NuclearSize_24hr: Apredica 24-hour HepG2 Assay for Nuclear Size (AID 2282907); settings: high-content imaging, actives raise or lower the signal
Method in brief: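 HepG2 human liver cells were exposed for 24 hr to compounds at 0.39–200 uM (ten concentrations, duplicate) in 0.5% v/v DMSO. They were then formaldehyde-fixed, Triton-permeabilized and Hoechst 33342-stained, and nuclear diameter was imaged at 20x. Bidirectional fits were made against DMSO.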

[4] = APR_HepG2_CellLoss_24hr: Apredica 24-hour HepG2 Assay for Cell Loss (AID 2282908); settings: high-content imaging;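 for AC50: fit in both directions so a hit may be cell loss or gain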
Method in brief: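 Compounds were tested at 0.39–200 uM in duplicate with 0.5% v/v DMSO final. Cells were then fixed in 3.7% formaldehyde, Hoechst 33342 nuclei were imaged at 20x by HCS, and cell number was fitted bidirectionally against DMSO.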

[5] = APR_HepG2_MicrotubuleCSK_24hr: Apredica 24-hour HepG2 Assay for Microtubule CSK Stabilty (AID 2282909); settings: HepG2 microtubule cytoskeleton imaging, actives raise or lower the signal
Method in brief: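 HepG2 cells exposed 24 h to compounds at 0.39–200 uM (duplicate, 0.5% v/v DMSO final), then fixed, permeabilized and immunostained for alpha-tubulin with Hoechst 33342. Cytoskeleton imaged at 20x; bidirectional fit versus DMSO baseline.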

[6] = APR_HepG2_MitoticArrest_24hr: Apredica 24-hour HepG2 Assay for Mitotic Arrest (AID 2282910); settings: high-content imaging, actives raise or lower the signal
Method in brief: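 HepG2 cells, 24 h exposure at 0.39-200 uM (10 concentrations, duplicate, 0.5% DMSO). Fixed, stained for phospho-histone H3 with Hoechst; imaged by high-content microscopy, bidirectional fit versus DMSO.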

[7] = APR_HepG2_MitoMembPot_24hr: Apredica 24-hour HepG2 Assay for Mitochondrial Membrane Potential (AID 2282911); settings: imaging, actives raise or lower the signal
Method in brief: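 Cells are dosed for 24 hr across 0.39 to 200 uM with solvent held at 0.5% DMSO. They are then stained with 250 nM MitoTracker Red CMXRos for 30 min, fixed in 3.7% formaldehyde and imaged.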

[8] = APR_HepG2_MitoMass_24hr: Apredica 24-hour HepG2 Assay for Mitochondrial Mass (AID 2282912); settings: high-content imaging, actives raise or lower the signal
Method in brief: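 Human HepG2 liver cells were exposed for 24 hr to compounds at 0.39–200 uM (duplicates, 0.5% v/v DMSO final). They were stained live with 250 nM MitoTracker Red CMXRos for 30 min, fixed in 3.7% formaldehyde, and imaged by HCS fluorescence; signals were fitted bidirectionally against DMSO.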

[9] = APR_HepG2_p53Act_24hr: Apredica 24-hour HepG2 Assay for p53 Activation (AID 2282913); settings: high-content imaging, actives raise or lower the signal;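 note: p53 protein immunofluorescence averaged per cell in HepG2 with Hoechst nuclei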
Method in brief: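 Human HepG2 liver cells; 24 hr cpd treatment, 0.39–200 uM, 0.5% DMSO final. Fixed in 3.7% formaldehyde, permeabilized with 0.5% Triton X-100, stained with anti-p53/Cy5 plus Hoechst 33342. Six images per well at 20x; gain or loss vs DMSO.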

[10] = APR_HepG2_CellLoss_72hr: Apredica 72-hour HepG2 Assay for Cell Loss (AID 2282915); settings: high-content imaging
Method in brief: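 HepG2 cells exposed 72 h to compound at 0.39–200 uM (10 concentrations, duplicate) in 0.5% DMSO. Fixed with 3.7% formaldehyde and Hoechst 33342-stained. Imaged at 20x; nuclear count gives cell number, fitted bidirectionally versus DMSO.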

[11] = APR_HepG2_P-H2AX_72hr: Apredica 72-hour HepG2 Assay for H2AX Phosphorylation (AID 2282916); settings: imaging, actives raise or lower the signal;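 note: phospho-histone H2A.x immunostain intensity per cell marking DNA damage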
Method in brief: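 HepG2 human liver cells were exposed for 72 hr to compounds at 0.39–200 uM (10 concentrations, duplicate per plate) in 0.5% v/v DMSO. Fixed, permeabilized cells were immunolabeled for phospho-histone H2A.x with Hoechst 33342 and imaged by HCS fluorescence; bidirectional fit versus DMSO.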

[12] = APR_HepG2_MitoMembPot_72hr: Apredica 72-hour HepG2 Assay for Mitochondrial Membrane Potential (AID 2282917); settings: imaging, actives raise or lower the signal
Method in brief: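 HepG2 cells dosed 72 hr with compound at 0.39–200 uM in duplicate, 0.5% v/v DMSO final. Mitochondria stained with 250 nM MitoTracker Red CMXRos for 30 min before formaldehyde fixation, imaged by high-content fluorescence; bidirectional fit versus DMSO.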

[13] = APR_HepG2_MitoticArrest_72hr: Apredica 72-hour HepG2 Assay for Mitotic Arrest (AID 2282918); settings: high-content imaging, actives raise or lower the signal
Method in brief: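 Read-out is phospho-histone H3 immunofluorescence with Hoechst nuclear segmentation, imaged at 20x. Human HepG2 liver cells received ten concentrations (0.39–200 uM, final DMSO 0.5% v/v) for 72 hr before fixation. Gain or loss of signal was fitted relative to DMSO.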

[14] = APR_HepG2_MicrotubuleCSK_72hr: Apredica 72-hour HepG2 Assay for Microtubule CSK Stabilty (AID 2282919); settings: HepG2 microtubule cytoskeleton, high-content imaging, actives raise or lower the signal
Method in brief: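 HepG2 cells were exposed 72 hr to compound at 0.39–200 uM in duplicate (0.5% DMSO final), then fixed and permeabilized. Alpha-tubulin immunofluorescence was imaged by high-content microscopy, with bidirectional fitting against DMSO and taxol as positive control.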

[15] = APR_HepG2_P-H2AX_24hr: Apredica 24-hour HepG2 Assay for H2AX Phosphorylation (AID 2282920); settings: high-content imaging, actives raise or lower the signal
Method in brief: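 HepG2, 24 hr, cpd 0.39–200 uM (10 conc, duplicate), DMSO 0.5% v/v final. Fix 3.7% formaldehyde, Triton X-100 permeabilize, anti-phospho-H2A.x 1:200 + Hoechst 2 ug/mL. Imaged, bidirectional fit vs DMSO.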

[16] = APR_HepG2_StressKinase_72hr: Apredica 72-hour HepG2 Assay for Stress Kinase (AID 2282921); settings: HepG2 stress kinase (phospho-c-Jun) imaging, actives raise or lower the signal
Method in brief: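 Cells were exposed for 72 h to ten concentrations (0.39–200 uM, duplicate) at 0.5% v/v DMSO final, then fixed with 3.7% formaldehyde, permeabilized and immunostained for phospho-c-Jun (Cy3 secondary) with Hoechst nuclear counterstain.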

[17] = APR_HepG2_StressKinase_24hr: Apredica 24-hour HepG2 Assay for Stress Kinase (AID 2282922); settings: HepG2 stress kinase (phospho-c-Jun) imaging, actives raise or lower the signal
Method in brief: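 HepG2 cells exposed 24 h to 0.39–200 uM compound in duplicate (0.5% v/v DMSO final). Cells fixed in 3.7% formaldehyde, permeabilized and immunostained for phospho-c-Jun; read by high-content fluorescence imaging, fitted bidirectionally against DMSO.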

[18] = APR_HepG2_MitoMass_72hr: Apredica 72-hour HepG2 Assay for Mitochondrial Mass (AID 2282924); settings: high-content imaging, actives raise or lower the signal;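 note: MitoTracker Red CMXRos stain intensity per cell imaged as mitochondrial mass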
Method in brief: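 HepG2 cells dosed 72 hr at 0.39–200 uM (0.5% DMSO), in duplicate. MitoTracker Red CMXRos 250 nM loaded 30 min before formaldehyde fixation; high-content fluorescence imaging, bidirectional fit versus DMSO.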

[19] = APR_HepG2_CellCycleArrest_72hr: Apredica 72-hour HepG2 Assay for Cell Cycle Arrest (AID 2282914); settings: high-content imaging, actives raise or lower the signal
Method in brief: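 Read-out is Hoechst-stained nuclear DNA content measured by automated fluorescence imaging (20x, six images per well), fitted in both directions relative to DMSO. Human HepG2 liver cells received 0.39–200 uM compound for 72 hr at 0.5% v/v DMSO.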

[20] = APR_HepG2_p53Act_72hr: Apredica 72-hour HepG2 Assay for p53 Activation (AID 2282923); settings: high-content imaging, actives raise or lower the signal;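 note: average cellular p53 protein immunofluorescence intensity in HepG2 cells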
Method in brief: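 Cells were dosed for 72 hr with compounds at 0.39–200 uM in duplicate (final DMSO 0.5% v/v), then fixed in 3.7% formaldehyde, permeabilized with Triton X-100 and immunostained for p53 (Cy5) with Hoechst 33342 nuclear counterstain.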

Measured: AC50

C1CCC(SSC2CCCCC2)CC1
active: [2] 72.3 µM | [4] 77.9 µM | [9] 88.4 µM | [10] 97.4 µM | [15] 113 µM | [16] 108 µM
not listed: [19] | [20]
inactive: all other assays above

NCCO
not listed: [1] | [20]
inactive: all other assays above

CN[C@H]1CC[C@@H](c2ccc(Cl)c(Cl)c2)c2ccc(S(N)(=O)=O)cc21
active: [4] 15.1 µM | [10] 6.85 µM | [11] 100 µM | [13] 3.89 µM | [14] 12.1 µM | [15] 100 µM | [16] 123 µM
not listed: [19] | [20]
inactive: all other assays above

Cc1cccc([N+](=O)[O-])c1C
not listed: [1] | [20]
inactive: all other assays above

CC(=O)OCCOCCOCCOC(C)=O
not listed: [19]
inactive: all other assays above

CNCc1cc(F)ccc1Oc1ccc(Cl)c(Cl)c1
inactive: [1] | [2] | [5] | [12] | [16] | [17]
active: [3] 54.7 µM | [4] 101 µM | [6] 31.4 µM | [7] 109 µM | [8] 32.6 µM | [9] 52.4 µM | [10] 56.9 µM | [11] 59.5 µM | [13] 32.6 µM | [15] 74.4 µM | [18] 178 µM

NS(=O)(=O)c1cc2c(cc1Cl)NCNS2(=O)=O
not listed: [19] | [20]
inactive: all other assays above
